Experimental data: PubChem BioAssay AID624483 (NMMLSC, 2012)
Hit rate of the full screen: of about 360,000 compounds, about 11,000 (3.1%) were called active. Another 2% or so got no clear call; they are omitted. Many of the other results were omitted from the sample, so actives are more common in it than they were. A number with no mark means an inactive call. Cut-off read from the data, not from the text of the source: active = fluorescence intensity above about 16000; inconclusive = no clear call, values can overlap the other calls; inactive = below that.

test: counter-screen for toxin protease inhibitors: compound fluorescence, primary screen, artefact control for toxin protease inhibitor project, biochemical, multiplex microsphere, HTS (AID 624483); details: compound autofluorescence counterscreen, microsphere flow cytometry; hits give high values

In order of rising fluorescence intensity:
1. O=C(Cc1coc2ccc3ccccc3c12)NCc1cccs1  1980
2. OCCC1CN(Cc2ccc3nsnc3c2)CCN1C1CCCCC1 (configuration not stated)  2180
3. Cc1ccnc(NC(=O)c2ccoc2C)c1  2220
4. Cc1ccc2[nH]c(=O)c(-c3nc4c(C)cccn4c3NCc3ccco3)cc2c1  2400
5. Cc1ccc(C)c(NS(=O)(=O)c2cc(Br)cnc2N)c1  2420
6. O=C1c2ccccc2C(=O)N1c1ccccc1S(=O)C(F)(F)F (configuration not stated)  2440
7. Cc1ccc(OCCCC(=O)Nc2ccc(N3CCOCC3)cc2)cc1  2550
8. Cc1ccc2nc(-c3ccc(SCC(=O)Nc4cc(C)on4)nc3)[nH]c2c1  2760
9. CCOC(=O)c1ccc2c(c1)nc(C)n2CC  2830
10. COc1ccc(C(O)c2nc(-c3ccc4c(c3)OCO4)cs2)cc1 (configuration not stated)  2970
11. CCNC(=O)C1(C)CCCN(C(=O)c2c(C)noc2C)C1 (configuration not stated)  2990
12. COc1cccc(CNc2nc(NCc3ccccc3OC)nc3ccsc23)c1  2990
13. COc1ccc(-c2ccc(C(=O)NC(C)C)c3occc23)c(C)c1  3110
14. COc1cc(NC(=O)C2CC(c3ccccc3O)=NO2)c(OC)cc1Cl (configuration not stated)  3150
15. CC1(C)CC(=O)C=C(c2ccccc2CO)C1=O  3370
16. CC1(C(=O)NS(=O)(=O)c2ccc(C#N)cc2)CCN1C(=O)c1ccc(C2CCCCC2)cc1 (configuration not stated)  3450
17. COc1ccccc1CC1(C)C(=O)Nc2ccc(OC(F)(F)F)cc21 (configuration not stated)  3460
18. Cc1noc(C)c1COC(=O)Cn1c(C)nc2ccccc21  3460
19. COc1ccc(CCNC(=O)Nc2ccc3c(c2)c(=O)n(C)n3C)cc1OC  3460
20. CCCNC(=O)c1cc(C2CCCCN2S(=O)(=O)c2ccc(C#N)cc2)on1 (configuration not stated)  3490
21. CCc1nc2ccc(C(=O)NC3CCN(Cc4ccccc4)CC3)cn2c1N(C)CCN1CCOCC1  3530
22. N#C/C=C/N1CCN(Cc2ccc3c(c2)OCO3)CC1  3600
23. CC1(C(=O)NS(=O)(=O)Cc2cccc(Cl)c2)CCN1C(=O)Cc1ccc(Cl)cc1Cl (configuration not stated)  3610
24. Cc1cccc(-c2cnc(C(O)c3ccc4ccccc4c3)[nH]2)c1 (configuration not stated)  3610
25. Fc1ccc(/C=N/n2c(COc3ccccc3)n[nH]c2=S)cc1  3650
26. CCOC(=O)C1CCN(C(=O)Cn2cc(C#N)c3ccccc32)CC1  3760
27. Cc1occc1C(=O)Nc1cccc(S(=O)(=O)N2CCOCC2)c1  3850
28. CS(=O)(=O)c1cccc(-c2ccc3nncn3c2)c1  3880
29. O=C(NCc1csc(-c2cccs2)n1)C1CC1  3880
30. COc1ccc(S(=O)(=O)N2CCCCCC2)cc1NC(=O)Cc1ccc(OC)c(OC)c1  3920
31. Cc1cc(N2CCN(c3ccc(F)cc3)CC2)n2ncnc2n1  3960
32. COc1ccc(C)cc1NC(=O)c1ccc(-c2ccc(C(C)=O)cc2)o1  3980
33. CCNC(=O)C1(C)CCCN1C(=O)c1ccc(N(C)C)cc1 (configuration not stated)  4040
34. CN(C)C(CNC(=O)c1cccc(S(=O)(=O)N2CCc3ccccc3C2)c1)c1ccccc1 (configuration not stated)  4070
35. CNc1nc2c(C)cccn2c(=O)c1C=Nc1ccc(OC)cc1  4140
36. Cc1cc(C)n2nc(C(=O)N3CCN(Cc4ccc5c(c4)OCO5)CC3)nc2n1  4210
37. CCOC(=O)Nc1ccc2c(c1)N(C(=O)CCCl)c1ccccc1[S@]2=O  4240
38. CCCCCC(=O)Nc1ccc(-c2cn3cccnc3n2)cc1  4250
39. CCCCCCCCOC1OC(CO)C(O)C(O)C1NC(C)=O (configuration not stated)  4290
40. COC(=O)[C@@]1(Cc2ccc(F)cc2)[C@H]2c3cc(C(=O)N4CCCC4)n(C[C@H](O)CO)c3C[C@H]2CN1C(=O)c1ccccc1  4320
41. CCN(CC)c1ccc(C(=O)OCC(=O)c2ccco2)cc1  4360
42. COc1ccccc1CC(=O)Nc1ccc(S(=O)(=O)N2CCCC2)cc1  4360
43. O=C(NCC(=O)N1CCC2(CC1)NCCc1[nH]cnc12)c1ccc(Br)cc1  4440
44. CCOC(=O)CNC(=O)CSc1nc2cccnc2n1CC  4460
45. CCN(CC)CC1(O)CCN(C(=O)c2ccc(Cl)c(Cl)c2)CC1  4500
46. CCOC(=O)c1c(NC(=O)CSc2nccc(=O)[nH]2)sc(C)c1C  4560
47. Cc1cc(NC(=O)CSCC(=O)NC(C)c2ccccc2)no1 (configuration not stated)  5020
48. CCc1ccc(C(=O)COC(=O)c2ccco2)cc1  5070
49. CCOC(=O)Nc1ccc2c(c1)N(C(=O)CCN1CCN(CCO)CC1)c1ccccc1CC2  5290
50. O=C(O)c1ccc(COc2c(F)c(F)cc(F)c2F)o1  5310
51. Cc1ccc(S(=O)(=O)N2CCC(=O)N([C@H](COCc3ccccc3)C(C)C)CC2)cc1  5310
52. O=C(C[n+]1ccc2c(c1)nnn2-c1ccccc1)c1ccc(Cl)cc1  5380
53. O=C(Nc1ccc2c(c1)OCCO2)C(C1CC1)N1CCC(Cc2ccccc2)CC1 (configuration not stated)  5440
54. Cc1ccc(C(=O)Nc2sc(Cc3ccc4c(c3)OCO4)c(C)c2C(N)=O)cc1  5510
55. CCOC(=O)C1CCN(C(=O)COc2cccc3ccccc23)CC1  5570
56. CCOc1ccc(C(=O)COC(=O)c2ccc(-n3cnnn3)cc2)cc1  5640
57. O=C(NCc1ccc2c(c1)OCO2)C1CCCN(S(=O)(=O)c2cccs2)C1 (configuration not stated)  5650
58. O=c1cc(CN2CCCCCCC2)c2c(ccc3ccccc32)o1  5650
59. C=CCNC(=O)c1ccccc1SCc1c(C)noc1C  5700
60. O=C1C(Cl)=C(N2CCOCC2)C(=O)N1c1ccccc1  5720
61. COc1ccc(-c2cc(C(=O)N3CCN(Cc4ccc5c(c4)OCO5)CC3)on2)cc1OC  5740
62. O=C(NCc1ccccn1)[C@@H]1CCCN1C(=O)[C@@H]1CCCN1C(=O)c1ccccc1  5750
63. CC(=O)Nc1ccc(NC(=O)CCCNC(=O)c2ccc(Cl)cc2)cc1  5820
64. Oc1cc2c(cc1CN1CCN(c3ccccc3)CC1)OCO2  5830
65. O=C(CCNC(=O)c1ccc(Cl)cc1)NC1CCCc2ccccc21 (configuration not stated)  5920
66. COC(=O)CCCCC1=CCC2C(=O)C=C(O)C2C1 (configuration not stated)  6010
67. COc1ccc(CC(=O)Nc2c(C(N)=O)oc3ccccc23)cc1  6330
68. CCOc1ccc(C(C)=O)cc1COC(=O)CNC(=O)c1cccs1  6570
69. COC(=O)c1ccc2nc(-c3ccccc3)c(Cc3ccc(OC)cc3C)n2c1  7120
70. CCOc1ccc(-c2n[nH]c(=S)n2/N=C/c2cc3c(cc2[N+](=O)[O-])OCO3)cc1  7340
71. Cc1nc2nc(C)c(CCC(=O)N3CCC4(CC3)OCCO4)c(C)n2n1  8020
72. Cc1cc(C)c(S(=O)(=O)NCC2CCC(C(=O)NCc3ccc4c(c3)OCO4)CC2)c(C)c1 (configuration not stated)  8390
73. Cc1nc2nc(C)c(CCC(=O)N3CCN(c4ccccc4)CC3)c(C)n2n1  8430
74. CCn1ncc(C2=NOC(C(=O)N3CCN(c4ccccc4)CC3)C2)c1C (configuration not stated)  9650
75. CCCN1Cc2cccc(C(=O)Nc3ccc(S(=O)(=O)N4CCCCCC4)cc3)c2C1=O  10600
76. Cc1ccc(CNC(=O)c2ccccc2CCc2ccccc2)cc1  13000

In the case of Fc1ccc(N2CCN(Cc3ccc4c(c3)OCO4)CC2)cc1, the fluorescence intensity is reported as 22800 (active).
In the case of COc1ccc(-c2csc(N3CCN(Cc4ccc5c(c4)OCO5)CC3)n2)cc1, the fluorescence intensity is reported as 23000 (active).
In the case of CCc1c(C)nc2ncnn2c1N1CCC(C(=O)NCc2ccc3c(c2)OCO3)CC1, the fluorescence intensity is reported as 20900 (active).
In the case of Cc1cc(N2CCN(Cc3ccc4c(c3)OCO4)CC2)n2ncnc2n1, the fluorescence intensity is reported as 21200 (active).
In the case of Cc1noc(C)c1CSc1nnc2ccc3ccccc3n12, the fluorescence intensity is reported as 23000 (active).
In the case of O=[N+]([O-])c1ccccc1/C=N/n1c(COc2ccccc2)n[nH]c1=S, the fluorescence intensity is reported as 22400 (active).
With O=C(COC(=O)c1ccccc1C(=O)c1ccccc1)c1ccco1 the fluorescence intensity was 23700 (active).
In the case of CCOC(=O)C1CCN(C(=O)Cc2c(C(=O)O)[nH]c3ccccc23)CC1, the fluorescence intensity is reported as 24500 (active).
In the case of Cc1ccc(-c2csc(SCC(=O)Nc3cc(C)on3)n2)cc1, the fluorescence intensity is reported as 17800 (active).
In the case of COc1ccc(-c2ccc(Nc3ccc(S(=O)(=O)N4CCCC4)cc3)nn2)cc1OC, the fluorescence intensity is reported as 22500 (active).
With CCn1ncc(C2=NOC(C(=O)Nc3ccccc3C(=O)OC)C2)c1C (configuration not stated) the fluorescence intensity was 21900 (active).
For CCCN1Cc2cccc(C(=O)NCc3ccccc3)c2C1=O, the fluorescence intensity was 16800 (active).
With CCOC(=O)c1c(-n2cnnn2)sc(C)c1C the fluorescence intensity was 20300 (active).
In the case of CCOC(=O)Nc1ccc2c(c1)N(C(=O)CN1CCN3CCCC3C1)c1ccccc1CC2 (configuration not stated), the fluorescence intensity is reported as 18500 (active).
In the case of Cc1nc2ncnn2c(C)c1CCC(=O)N1CCN(C(=O)c2ccco2)CC1, the fluorescence intensity is reported as 23100 (active).
For COc1ccc(CC(=O)Nc2sc(Cc3ccccc3)c(C)c2C(N)=O)cc1, the fluorescence intensity was 22200 (active).
With CCCN(CCC)c1nc2c(C)cccn2c(=O)c1/C=C1/SC(=S)N(Cc2ccco2)C1=O the fluorescence intensity was 25600 (active).
With O=C1C(=O)N(c2ccccc2)c2ccccc21 the fluorescence intensity was 22200 (active).
For Cc1occc1C(=O)Nc1cccc(Cn2cccn2)c1, the fluorescence intensity was 16800 (active).
In the case of CCOC(=O)c1ccc2c(c1)nc(SCC(=O)NC(C)C)n2CC, the fluorescence intensity is reported as 19400 (active).
In the case of CCN(CC(=O)NC(C)C)C(=O)CCNC(=O)c1ccc(Cl)cc1, the fluorescence intensity is reported as 23900 (active).
